From PubChem
Only some compounds are listed: those with a hit (about 12% of all), similar ones and a draw of the others.
G9a block = blocks human histone lysine methyltransferase G9a | Potency, µM (titrated, usually from 102 µM), without a hit: at the highest dose activity, negative = inhibition, hits mostly inhibitors | Q96KQ7 | actives 8.8% (n = 350,000) | G9a H3K9 monomethylation, AlphaScreen, 2 h; note: % is set by controls: 0 for no effect and ±100 for the full control effect; nearly all actives have a fitted effect of over 75% in size
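Using a bead-based AlphaScreen, monomethylated H3K9 product from 2 h room-temperature reactions (G9a 20 nM, peptide 500 nM, SAM 20 uM) was detected with 0.5 ug/mL rabbit anti-H3K9me1 antibody.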
HP1b chromo inh = blocks HP1-beta chromodomain binding to methylated histone tails; AlphaScreen HP1-beta / biotin-H3K9me3 peptide binding; AID 540317; actives 0.56% (n = 390,000); Potency, µM (doses to about 114 µM), inactives show at the highest dose activity change, negative = inhibition, most hits filed as inhibitors; note: nearly all actives have a fitted effect of over 70% in size
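Compound inhibition of the preformed complex between 50 nM HP1-beta and 50 nM biotinylated H3K9me3 peptide was read by AlphaScreen. Buffer was PBS pH 7.4 with 0.01% Tween-20. Incubations ran 30 min at room temperature, with 10 ug/mL donor/acceptor beads.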
BAZ2B inh = inhibitors of human BAZ2B bromodomain. Q9UIF8. AlphaScreen BAZ2B-H3K14Ac peptide displacement. Potency, µM (series often up to 114 µM), inactives show at the top dose activity change, negative = inhibition, most hits filed as inhibitors. actives 4.4% (n = 360,000). AID 504333; note: % is set by controls: 0 for no effect and ±100 for the full control effect; nearly all actives have a fitted effect of over 60% in size
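Multi-concentration screen (max 110 uM) measuring displacement of acetylated histone H3 peptide from BAZ2B by AlphaScreen, using 50 nM protein, 50 nM peptide and 10 ug/mL streptavidin donor plus Ni-chelate acceptor beads.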
Sfp inh = blocks B. subtilis Sfp PPTase activity | Q9F4F7 | Biochemical Sfp PPTase activity, qHTS | Potency, µM, for the others: largest response in the series, negative = inhibition, usual class: inhibitors | actives 3.5% (n = 310,000);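 note: the enzyme is Sfp with the accession as filed and its product quenches rhodamine fluorescence; 0% = enzyme reaction without inhibitor and -100% = no enzyme wells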
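Reaction rates are the 30-min fluorescence difference (ex 525, em 598 nm) in wells containing 15 nM Sfp, 5 uM rhodamine-CoA and 12.5 uM BHQ-2-YbbR at pH 7.6 with 10 mM MgCl2.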
JMJD2A Tudor inh = JMJD2A Tudor domain (human) inhibition | Potency, µM (top dose mostly 114 µM), without a hit: at the highest dose activity change, negative = inhibition, actives largely listed as inhibitors | AID 504339 | AlphaScreen JMJD2A-Tudor / H3K4me3 peptide binding | actives 4.4% (n = 390,000) | O75164; note: % is set by controls: 0 for no effect and ±100 for the full control effect; nearly all actives have a fitted effect of over 50% in size
Target sequence (O75164 whole entry, looked up, the tested form may be a part): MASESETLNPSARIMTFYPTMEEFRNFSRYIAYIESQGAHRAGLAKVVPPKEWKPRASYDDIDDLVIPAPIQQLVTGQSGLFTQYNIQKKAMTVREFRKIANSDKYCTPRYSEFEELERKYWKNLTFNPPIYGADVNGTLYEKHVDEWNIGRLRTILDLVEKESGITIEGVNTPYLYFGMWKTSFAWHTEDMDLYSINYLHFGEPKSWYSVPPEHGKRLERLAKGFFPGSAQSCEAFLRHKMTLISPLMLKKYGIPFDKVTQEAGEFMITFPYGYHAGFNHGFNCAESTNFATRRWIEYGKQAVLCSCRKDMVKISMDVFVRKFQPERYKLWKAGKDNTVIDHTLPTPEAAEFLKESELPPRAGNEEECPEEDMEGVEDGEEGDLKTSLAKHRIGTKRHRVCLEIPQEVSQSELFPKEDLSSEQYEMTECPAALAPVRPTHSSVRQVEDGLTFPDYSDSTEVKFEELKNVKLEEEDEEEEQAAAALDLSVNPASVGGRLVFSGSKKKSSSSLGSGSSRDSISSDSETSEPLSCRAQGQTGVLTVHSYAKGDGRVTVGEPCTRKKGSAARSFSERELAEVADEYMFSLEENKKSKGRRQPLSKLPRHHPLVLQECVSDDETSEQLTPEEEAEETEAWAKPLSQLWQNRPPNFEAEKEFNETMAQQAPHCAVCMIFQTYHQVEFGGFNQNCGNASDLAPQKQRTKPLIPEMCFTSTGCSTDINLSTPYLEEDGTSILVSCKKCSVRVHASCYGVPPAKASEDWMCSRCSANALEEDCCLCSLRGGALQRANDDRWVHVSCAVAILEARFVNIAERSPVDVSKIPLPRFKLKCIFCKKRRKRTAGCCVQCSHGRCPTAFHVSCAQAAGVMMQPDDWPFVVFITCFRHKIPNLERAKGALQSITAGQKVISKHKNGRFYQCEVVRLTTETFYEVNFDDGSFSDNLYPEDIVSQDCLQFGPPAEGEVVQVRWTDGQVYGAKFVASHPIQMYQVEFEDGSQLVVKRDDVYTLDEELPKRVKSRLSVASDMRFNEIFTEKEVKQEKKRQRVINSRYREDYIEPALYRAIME
* marks the source's active call; other numbers are inactive results; ? = inconclusive; nt = no result given; ! = not active in a repeat; [ ] = remark or other dose. Calls come from the whole dose curve; as a rule, active = well fitted curve in the direction sought with a large enough effect; inconclusive = small, poorly fitted or top-dose-only effect, or another doubt; inactive = no such curve, though single readings can be large; an effect the other way counts as inactive or inconclusive. Potency is the fitted concentration of half-maximal effect.

SMILES	G9a block	HP1b chromo inh	BAZ2B inh	Sfp inh	JMJD2A Tudor inh
O=C(NNC(=O)C12CC3CC(CC(C3)C1)C2)c1ccco1	nt	-8%	-16%	-16%	-9%
CCc1ccc(CC(=S)N2CCOCC2)cc1	4%	61%	1%	8%	-4%
COCCN(C(=O)CSc1nnc(-c2ccccc2C)n1C)c1c(N)n(Cc2ccccc2)c(=O)[nH]c1=O	8.9µM*	1%	-12%	6%	-18%
Nc1c(Cl)ncnc1N/N=C/c1ccc2ccccc2n1	?	-36%	13µM*	-1%	89µM*
COc1ccc(/C=C2\SC(=S)N(C(C(=O)O)c3ccccc3)C2=O)c(OC)c1 (centres undefined)	50µM*	7%	?	71µM*	-33%
CCn1c(=O)cc(OCC(=O)NCc2ccco2)c2ccccc21	?	9%	?	-1%	?
Cc1ccc(C)c(OCCCN2CCNCC2)c1	?	23%	-2%	-6%	-25%
Cc1ccc(-c2nnc(SCC#CCOC(=O)c3cccs3)o2)cc1	?	121%	34%	-12%	35%
CCc1ccc2nc(N3CCN(C)CC3)c(C#N)cc2c1	-32%	45%	2%	4%	1%
CN1CCN(c2oc(COc3ccc(-c4ccccc4)cc3)nc2C#N)CC1	13µM*	14µM*	11µM*	32µM*	28µM*
O=S(=O)(c1cccc2c(Cl)cccc12)N1CCCNCC1	19µM*!	nt	nt	-7%	nt
CN(CCC#N)C(=O)COC(=O)/C=C/c1ccc2c(c1)OCO2	-20%	0%	-22%	-5%	-3%
S=c1[nH]nc(-c2ccncc2)n1/N=C/c1cccc(Cl)c1	1µM*	35%	-34%	-11%	11µM*
O=C(Nc1ccccc1C(=O)O)c1ccccc1	50µM*	20%	?	26%	-29%
O=C(Nc1nnc(S(=O)(=O)N2CCCCCC2)s1)c1ccccc1	16µM*!	49%	8.9µM*!	10%	28µM*!
COc1ccc(N2C(=NC(=O)C3CCCCC3)SC3CS(=O)(=O)CC32)c(OC)c1 (centres undefined)	66%	6%	-28%	13%	28µM*
O=C(/C=C/c1ccc(Cl)cc1Cl)N(Cc1ccc(Cl)cc1)C1CCS(=O)(=O)C1 (centres undefined)	-5%[59 µM]	13%	-23%	3%	-25%
CCOc1ccc(/C=C/C(=O)Nc2sc3c(c2C(=O)OC)CCCC3)cc1	-29%[59 µM]	45%	12%	nt	3%
COc1ccccc1-c1nnc(SCC(=O)Nc2oc(C)c3c(C)n[nH]c(=O)c23)n1C	5µM*	41%	-2%	nt	-3%
NC(=S)Cc1nc(-c2ccccc2)cs1	?	?	?	56µM*	-30%
CCN(C(=O)COC(=O)c1nc2nc(C)cc(C)n2n1)C1CCS(=O)(=O)C1 (centres undefined)	nt	18%	-2%	5%	-6%
CC(OC(=O)c1cccc(-n2cnnn2)c1)C(=O)Nc1ccc(F)c(F)c1F (centres undefined)	nt	58%	nt	nt	7%
COc1ccccc1Nc1nc(C)cs1	3%[2.33 µM]	-21%	79µM*!	45µM*	-15%
Oc1[nH]c2ccccc2c1N=Nc1ccccc1Cl	nt	32%	nt	nt	-8%
Cn1cccc1C1C(C#N)=C(N)OC2=C1C(=O)CC(C)(C)C2 (centres undefined)	19%[12.7 µM]	12%	?	-5%	-16%
SMILES	G9a block	HP1b chromo inh	BAZ2B inh	Sfp inh	JMJD2A Tudor inh
O=[N+]([O-])c1ccc2nc(NS(=O)(=O)c3ccc(F)cc3)sc2c1	79µM*	16%	-11%	-3%	-20%
COc1ccc(CNC(=O)c2c(O)nc3cc(C)ccn3c2=O)cc1	-1%[59 µM]	13%	1%	nt	4%
C=CCNc1nc(C(=O)OCC(=O)c2ccc(C)c([N+](=O)[O-])c2)cs1	13%	-13%	50µM*	6%	-24%
COc1ccc(NC(=O)CSC2=C(C#N)C(c3ccco3)C(C(=O)Nc3nc4ccccc4s3)=C(C)N2)cc1 (centres undefined)	nt	44%	nt	nt	-28%
O=C(COc1ccc2oc(-c3ccco3)cc(=O)c2c1)N1CCCCC1	?	?	50µM*	17%	-2%[11.4 µM]
Cc1ccc(S(=O)(=O)c2nc(-c3ccco3)oc2SCc2ccc(F)cc2)cc1	?	18%	-13%	nt	-9%
O=C(Nc1ccc(F)cc1)c1cccc(N2C(=O)C3C4C=CC(C4)C3C2=O)c1 (centres undefined)	83%	25%	6%	17%	1%
CCOC(=O)c1[nH]c(C)c(C(=O)N2CCN(c3cccc(Cl)c3)CC2)c1C	?	-14%	50µM*	11%	?
O=C(O)CCN1C(=O)c2ccncc2C1=O	-18%[59 µM]	31%	-29%	8%	-5%
CC(=O)OCC1=C(C(=O)O)N2C(=O)[C@@H](NC(=O)Cc3cccs3)[C@H]2SC1	7.5µM*!	-10%	50µM*	?	79µM*
Cc1c(NC(=O)c2c(N)sc3c2CCCC3)c(=O)n(-c2ccccc2)n1C	?	24%	10%	28µM*	-13%
COc1ccccc1N1CCN(C(c2ccccn2)c2nnnn2C2CCCCC2)CC1 (centres undefined)	-45%[59 µM]	31%	-31%	7%	-26%
COc1ccc(CCNC(=O)c2ccc3c(c2)N(Cc2ccccc2F)C(=O)c2ccccc2S3(=O)=O)cc1OC	7.9µM*	26%	-13%	nt	-19%
COc1cccc(CN(C)C(=O)c2ccc(C)c(S(=O)(=O)N3CCCCC3)c2)c1	7%[12.7 µM]	39%	4%	nt	-10%
